Records with an inconclusive call do not appear. Activity calls are given as the source filed them. Calls come from the whole dose curve; as a rule, active = well fitted cell-killing curve with a large enough effect; inconclusive = small, poorly fitted or top-dose-only effect, or effect the other way; inactive = flat fitted curve, though single readings scatter. Where a SMILES comes first, the peptide text is derived from it.
Experiments:
Experiment in all cases: Primary qHTS to identify gynecologic anti-cancer compounds using libraries of approved drugs and bioactive compounds (AID 1345084); note: nearly all actives have a fitted effect of over 55% in size
[1] = test system: Es-2; conditions: Gynecologic cancer cell panel viability, ATPlite luminescence, 48 h; series mostly up to 57.5 µM
In short: (§1)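 48 h compound exposure at 37 C, 5% CO2; five-point qHTS. ATPlite luminescence readout of cell ATP.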

[2] = test system: HeLa; conditions: Gynecologic cancer cell panel viability, ATPlite luminescence, 48 h; series mostly up to 57.5 µM
In short: as §1

[3] = test system: Hek293T; conditions: Gynecologic cancer cell panel viability, ATPlite luminescence, 48 h, control line for the selectivity index; series mostly up to 57.5 µM
In short: as §1

[4] = test system: JEG-3; conditions: Gynecologic cancer cell panel viability, ATPlite luminescence, 48 h; series mostly up to 57.5 µM
In short: as §1

[5] = test system: OV90; conditions: Gynecologic cancer cell panel viability, ATPlite luminescence, 48 h; series mostly up to 57.5 µM
In short: as §1

[6] = test system: PA-1; conditions: Gynecologic cancer cell panel viability, ATPlite luminescence, 48 h; series mostly up to 57.5 µM
In short: as §1

[7] = test system: Tov-21-G; conditions: Gynecologic cancer cell panel viability, ATPlite luminescence, 48 h; series mostly up to 57.5 µM
In short: as §1

[8] = test system: Tov112D; conditions: Gynecologic cancer cell panel viability, ATPlite luminescence, 48 h; series mostly up to 57.5 µM
In short: as §1
% is set by controls: 0 for no effect and ±100 for the full control effect.

Cc1coc2c1CC1OC1(C)CCC1OC1(C)C2 (configuration not stated)
inactive: Potency [1] | Potency [2] | Potency [3] | Potency [4] | Potency [5] | Potency [6] | Potency [7] | Potency [8]

COc1ccc(C(OC2OC(CO)C(O)C(O)C2O)C(C)O)cc1 (configuration not stated)
inactive: Potency [1] | Potency [2] | Potency [3] | Potency [4] | Potency [5] | Potency [6] | Potency [7] | Potency [8]

C=CC(C)(C)O[C@@H]1O[C@H](CO[C@@H]2OC[C@](O)(CO)[C@H]2O)[C@@H](O)[C@H](O)[C@H]1O
inactive: Potency [1] | Potency [2] | Potency [3] | Potency [4] | Potency [5] | Potency [6] | Potency [7] | Potency [8]

CC1(C)CCC[C@@]2(C)[C@H]1[C@H](O)C=C1COC(=O)[C@@]12O
inactive: Potency [1] | Potency [2] | Potency [3] | Potency [4] | Potency [5] | Potency [6] | Potency [7] | Potency [8]

CCc1c(CC(N)=O)c2cc(OCCCP(=O)(O)O)ccc2n1Cc1ccccc1
inactive: Potency [1] | Potency [2] | Potency [3] | Potency [4] | Potency [5] | Potency [6] | Potency [7] | Potency [8]

C=CCc1ccc(O[C@@H]2O[C@H](CO)[C@@H](O)[C@H](O)[C@H]2O)c(OC)c1
inactive: Potency [1] | Potency [2] | Potency [3] | Potency [4] | Potency [5] | Potency [6] | Potency [7] | Potency [8]

C[C@@H]1O[C@@H](O[C@@H]2[C@@H](O)[C@H](O[C@@H]3[C@@H](O)[C@@H](O)[C@H](O[C@H]4[C@H](OC(=O)[C@]56CCC(C)(C)C[C@H]5C5=CCC7[C@@]8(C)C[C@H](O)[C@H](O[C@@H]9O[C@@H](C)[C@H](O)[C@@H](O)[C@H]9O)[C@@](C)(CO)C8CC[C@@]7(C)[C@]5(C)C[C@H]6O)O[C@H](C)[C@H](O)[C@@H]4O)O[C@H]3C)OC[C@H]2O)[C@H](O)[C@H](O)[C@H]1O (some centres not stated)
inactive: activity change, negative = cytotoxicity [1] -4.41% [at 6.55 µM] | activity change, negative = cytotoxicity [2] 3.33% [at 6.55 µM] | activity change, negative = cytotoxicity [3] 5.23% [at 6.55 µM] | activity change, negative = cytotoxicity [4] 1.34% [at 6.55 µM] | activity change, negative = cytotoxicity [5] 4.8% [at 6.55 µM] | activity change, negative = cytotoxicity [6] 7.81% [at 6.55 µM] | activity change, negative = cytotoxicity [7] -0.124% [at 6.55 µM] | activity change, negative = cytotoxicity [8] 9.68% [at 6.55 µM]

CCCCS(=O)(=O)Nc1ncnc(OCCOc2ncc(Br)cn2)c1-c1ccc(Br)cc1
inactive: Potency [1] | Potency [2] | Potency [3] | Potency [4] | Potency [5] | Potency [6] | Potency [7] | Potency [8]

CCOC(=O)[C@H]1O[C@@H]1C(=O)N[C@@H](CC(C)C)C(=O)NCCC(C)C
inactive: Potency [1] | Potency [2] | Potency [3] | Potency [4] | Potency [5] | Potency [6] | Potency [7] | Potency [8]

CC(=O)OCC1=C[C@H](O)[C@@H]2C(C(=O)O)=CO[C@@H](O[C@@H]3O[C@H](CO)[C@@H](O)[C@H](O)[C@H]3O)[C@H]12
inactive: Potency [1] | Potency [2] | Potency [3] | Potency [4] | Potency [5] | Potency [6] | Potency [7] | Potency [8]

O=C1[C@H](O[C@@H]2O[C@H](CO)[C@@H](O)[C@H](O)[C@H]2O)Oc2ccccc2N1O
inactive: Potency [1] | Potency [2] | Potency [3] | Potency [4] | Potency [5] | Potency [6] | Potency [7] | Potency [8]

CC1CCC2(C(=O)OC3OC(CO)C(O)C(O)C3O)CCC3(C(=O)O)C(=CCC4C5(C)CCC(OC6OC(C)C(O)C(O)C6O)C(C)(C)C5CCC43C)C2C1C (configuration not stated)
inactive: Potency [1] | Potency [2] | Potency [3] | Potency [4] | Potency [5] | Potency [6] | Potency [7] | Potency [8]

C[C@@H]1O[C@@H](O[C@H]2[C@H](OC(=O)[C@]34CCC(C)(C)C[C@H]3C3=CCC5[C@@]6(C)C[C@H](O)[C@H](O[C@@H]7O[C@H](CO)[C@@H](O[C@@H]8O[C@H](CO)[C@@H](O)[C@H](O)[C@H]8O)[C@H](O)[C@H]7O)[C@@](C)(CO)C6[C@H](O)C[C@@]5(C)[C@]3(C)C[C@H]4O)OC[C@H](O)[C@@H]2O)[C@H](O)[C@H](O)[C@H]1O[C@@H]1OC[C@@H](O)[C@H](O[C@@H]2OC[C@](O)(CO)[C@H]2O)[C@H]1O (some centres not stated)
inactive: activity change, negative = cytotoxicity [1] 5.24% [at 6.55 µM] | activity change, negative = cytotoxicity [2] 5.03% [at 6.55 µM] | activity change, negative = cytotoxicity [3] 1.73% [at 6.55 µM] | activity change, negative = cytotoxicity [4] 7.67% [at 6.55 µM] | activity change, negative = cytotoxicity [5] 4.05% [at 6.55 µM] | activity change, negative = cytotoxicity [6] -7.05% [at 6.55 µM] | activity change, negative = cytotoxicity [7] 2.26% [at 6.55 µM] | activity change, negative = cytotoxicity [8] 2.65% [at 6.55 µM]

O=C1NC(=Nc2ccccc2F)S/C1=C\c1ccc(C(=O)O)cc1
inactive: Potency [1] | Potency [2] | Potency [3] | Potency [4] | Potency [5] | Potency [6] | Potency [7] | Potency [8]

CC(C(=O)O)C1CCC2(C)C3C(=O)C=C4C(CCC(=O)C4(C)C)C3(C)CCC12C (configuration not stated)
inactive: Potency [1] | Potency [2] | Potency [3] | Potency [4] | Potency [5] | Potency [6] | Potency [7] | Potency [8]

Cc1cc(C)c(S(=O)(=O)N(Cc2ccc(-c3cccc(S(C)(=O)=O)c3)cc2)Cc2ccc(C(F)(F)F)o2)c(C)c1
inactive: Potency [1] | Potency [2] | Potency [3] | Potency [4] | Potency [5] | Potency [6] | Potency [7] | Potency [8]

CC/C=C/CC1=C(CCCCCCCC(=O)O)CCC1=O
inactive: Potency [1] | Potency [2] | Potency [3] | Potency [4] | Potency [5] | Potency [6] | Potency [7] | Potency [8]

CC1NC(=O)CNC(=O)C(C(C)C)NC(=O)C2CCCN2C(=O)C(C(C)C)NC(=O)C(Cc2c[nH]c3ccccc23)NC1=O (configuration not stated) (cyclo(GAWVPV); configuration not given here)
inactive: Potency [1] | Potency [2] | Potency [3] | Potency [4] | Potency [5] | Potency [6] | Potency [7] | Potency [8]

O=C(/C=C/c1c(C(=O)O)[nH]c2cc(Cl)cc(Cl)c12)Nc1ccccc1
inactive: Potency [1] | Potency [2] | Potency [3] | Potency [4] | Potency [5] | Potency [6] | Potency [7] | Potency [8]

CC(=O)O[C@@H]1[C@H](O[C@@H]2OC[C@](O)(CO)[C@H]2O)[C@@H](O[C@@H]2O[C@@H](C)[C@H](O)[C@@H](O)[C@H]2O)[C@H](OC(=O)[C@]23CCC(C)(C)C[C@H]2C2=CCC4[C@@]5(C)C[C@H](O)[C@H](O[C@@H]6O[C@H](C(=O)O)[C@@H](O)[C@H](O)[C@H]6O)[C@@](C)(C(=O)O)C5CC[C@@]4(C)[C@]2(C)CC3)O[C@@H]1C (some centres not stated)
inactive: activity change, negative = cytotoxicity [1] 1.8% [at 11.6 µM] | activity change, negative = cytotoxicity [2] 0.991% [at 11.6 µM] | activity change, negative = cytotoxicity [3] 9.21% [at 11.6 µM] | activity change, negative = cytotoxicity [4] 0.39% [at 11.6 µM] | activity change, negative = cytotoxicity [5] 0.243% [at 11.6 µM] | activity change, negative = cytotoxicity [6] -6.11% [at 11.6 µM] | activity change, negative = cytotoxicity [7] 1.94% [at 11.6 µM] | activity change, negative = cytotoxicity [8] 2.89% [at 11.6 µM]

COc1cc(/C=C/CO)ccc1O[C@@H]1O[C@H](CO)[C@@H](O)[C@H](O)[C@H]1O
inactive: Potency [1] | Potency [2] | Potency [3] | Potency [4] | Potency [5] | Potency [6] | Potency [7] | Potency [8]

C[C@@H]1O[C@@H](OC[C@H]2O[C@@H](OCC3CCC4CC3C4(C)C)[C@H](O)[C@@H](O)[C@@H]2O)[C@H](O)[C@H](O)[C@H]1O (some centres not stated)
inactive: Potency [1] | Potency [2] | Potency [3] | Potency [4] | Potency [5] | Potency [6] | Potency [7] | Potency [8]

COC(=O)[C@@H]1C2CC3c4[nH]c5ccccc5c4CCN3CC2CC[C@@H]1O (some centres not stated)
inactive: Potency [1] | Potency [2] | Potency [3] | Potency [4] | Potency [5] | Potency [6] | Potency [7] | Potency [8]

CC1CCC23COC(=O)C2=CC(O)CC3C1(C)CCC1=CC(=O)OC1O (configuration not stated)
inactive: Potency [1] | Potency [2] | Potency [3] | Potency [4] | Potency [5] | Potency [6] | Potency [7] | Potency [8]

CC1(C)OC(=O)C(OCC2CC2)=C1c1ccc(S(C)(=O)=O)cc1
inactive: Potency [1] | Potency [2] | Potency [3] | Potency [4] | Potency [5] | Potency [6] | Potency [7] | Potency [8]

COc1cc(/C=C/C(=O)OC(C)(C)C(OC2OC(CO)C(O)C(O)C2O)C(=O)OCc2ccc(OC3OC(CO)C(O)C(O)C3O)cc2)ccc1O (configuration not stated)
inactive: Potency [1] | Potency [2] | Potency [3] | Potency [4] | Potency [5] | Potency [6] | Potency [7] | Potency [8]

O=C(c1ccc(F)cc1)C1CCN(CCn2c(=O)nc3n(c2=O)CCCC3)CC1
inactive: Potency [1] | Potency [2] | Potency [3] | Potency [4] | Potency [5] | Potency [6] | Potency [7] | Potency [8]

CCOC(=O)N1CCC(NCCNC(=O)c2ccccc2C)CC1
inactive: Potency [1] | Potency [2] | Potency [3] | Potency [4] | Potency [5] | Potency [6] | Potency [7] | Potency [8]

Nc1nc(CC(=O)Nc2ccc(CCNCC(O)c3ccccc3)cc2)cs1 (configuration not stated)
inactive: Potency [1] | Potency [2] | Potency [3] | Potency [4] | Potency [5] | Potency [6] | Potency [7] | Potency [8]

COc1cc(/C=C/C(=O)OC2CC(C)=C(C(=O)O)/C2=C/CO[C@@H]2O[C@H](CO)[C@@H](O)[C@H](O)[C@H]2O)ccc1O (some centres not stated)
inactive: Potency [1] | Potency [2] | Potency [3] | Potency [4] | Potency [5] | Potency [6] | Potency [7] | Potency [8]

CC1(C)CCCC2(C)C(CO)C3CCC2C31 (configuration not stated)
inactive: Potency [1] | Potency [2] | Potency [3] | Potency [4] | Potency [5] | Potency [6] | Potency [7] | Potency [8]

Cc1nnc(C(C)C)n1C1CC2CCC(C1)N2CC[C@H](NC(=O)C1CCC(F)(F)CC1)c1ccccc1 (some centres not stated)
inactive: Potency [1] | Potency [2] | Potency [3] | Potency [4] | Potency [5] | Potency [6] | Potency [7] | Potency [8]

COc1ccc(C(=O)O[C@H]2CC(C)=CC[C@@]3(C)[C@@H](OC(C)=O)C[C@@](O)(C(C)C)[C@H]23)cc1
inactive: Potency [1] | Potency [2] | Potency [3] | Potency [4] | Potency [5] | Potency [6] | Potency [7] | Potency [8]

O=C(O)c1cnn(-c2nc3cc(OC(F)(F)F)c(Cl)cc3[nH]2)c1
inactive: Potency [1] | Potency [2] | Potency [3] | Potency [4] | Potency [5] | Potency [6] | Potency [7] | Potency [8]
